Only some compounds are listed: those with a hit (about 4.9% of all), similar ones and a draw of the others.
Calb FLC: affects C. albicans growth with fluconazole; C. albicans CaCi-2 (fluconazole-resistant clinical isolate) + fluconazole, Alamar Blue growth, 48 h; growth inhibition, % (test concentration not listed); 0.57% of 300,000 active; AID 1979;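 active = growth inhibition above about 58% in most replicates, limit read from the data, passing the limit was not always enough; inconclusive = exactly half the replicates above a set limit; inactive = most replicates below a set limit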;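 also: all wells also contain fluconazole at 8 µg/ml as a sub-toxic cotreatment; 0% = median of DMSO wells and 100% = median of geldanamycin control wells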
Mdm2 MdmX PPI: disrupts the human Mdm2-MdmX interaction; AID 485346; 3% of 330,000 active; inhibition, % at 8 µM; SaOS-2 split-luciferase Mdm2/MdmX complementation, luminescence;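 active = inhibition of at least 50% at 8 µM in the primary screen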
Target sequence (O15151 whole entry, looked up): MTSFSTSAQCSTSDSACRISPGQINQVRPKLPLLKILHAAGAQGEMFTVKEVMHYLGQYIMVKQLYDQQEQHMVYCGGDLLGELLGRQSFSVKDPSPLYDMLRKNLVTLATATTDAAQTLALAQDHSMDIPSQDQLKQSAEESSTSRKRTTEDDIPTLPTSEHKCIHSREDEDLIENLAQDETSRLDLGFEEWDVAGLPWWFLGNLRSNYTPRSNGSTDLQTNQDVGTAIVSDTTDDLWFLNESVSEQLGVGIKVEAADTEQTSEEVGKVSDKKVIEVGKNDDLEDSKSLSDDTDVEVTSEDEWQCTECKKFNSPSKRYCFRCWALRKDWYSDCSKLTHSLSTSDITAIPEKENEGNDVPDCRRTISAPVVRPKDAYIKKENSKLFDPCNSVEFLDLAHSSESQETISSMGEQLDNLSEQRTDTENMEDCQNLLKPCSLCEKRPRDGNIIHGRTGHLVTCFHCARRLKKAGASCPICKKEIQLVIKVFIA
Target sequence (Q00987 whole entry, looked up): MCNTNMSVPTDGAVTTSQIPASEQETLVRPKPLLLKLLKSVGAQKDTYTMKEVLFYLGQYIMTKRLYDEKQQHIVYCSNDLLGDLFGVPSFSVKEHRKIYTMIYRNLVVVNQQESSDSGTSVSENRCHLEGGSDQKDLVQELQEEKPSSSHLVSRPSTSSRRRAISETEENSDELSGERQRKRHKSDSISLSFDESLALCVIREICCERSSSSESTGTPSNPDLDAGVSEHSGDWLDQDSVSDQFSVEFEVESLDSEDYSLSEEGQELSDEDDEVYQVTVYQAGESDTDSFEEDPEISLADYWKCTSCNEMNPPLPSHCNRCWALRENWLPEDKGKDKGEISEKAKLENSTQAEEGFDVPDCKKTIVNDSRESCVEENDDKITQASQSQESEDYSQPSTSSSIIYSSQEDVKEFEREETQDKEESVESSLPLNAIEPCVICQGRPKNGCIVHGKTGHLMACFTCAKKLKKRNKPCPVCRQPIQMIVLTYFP
CSC inhib: blocks cancer stem cells; cancer stem cell-like cells viability, luminescence; inhibition, % at 7.5 µM; 1.1% of 300,000 active; AID 2717; in the data active = inhibition above about 75%; inconclusive = no clear call, values can overlap the other calls; tested in HMLE shEcad cells
PP5 primary: blocks human protein phosphatase 5 activity. AID 1987. P53041. purified PP5c, OMFP substrate fluorescence. inhibition, % at 6.7 µM. 0.18% of 320,000 active;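 active = inhibition above the campaign's mean inhibition across all tested compounds plus 3 SD, cut at about 9.5% in these data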;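 also: 0% = DMSO only and 100% = 100 µM cantharidin control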
Beta apoptosis: blocks beta cell apoptosis; INS-1E cytokine-induced death, ATP luminescence, 48 h; percent of positive-control rescue, neutral wells zero; AID 435005; 0.8% of 300,000 active; protection from apoptosis, % (no concentration beside the values);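 active = Every replicate reaches about 75%, or at least half do and their mean reaches it too, limit read from the data; inconclusive = At least half of replicates reach the limit but their mean does not; inactive = Under half of replicates reach the limit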;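 also: 0% = cytokine-treated negative control wells and 100% = positive control rescue; higher means more ATP so stronger rescue from cytokine killing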
PP1 inh: PP1-alpha (human) inhibition in PP5 counter-screen; 0.9% of 320,000 active; P62136; inhibition, % at 6.7 µM; purified PP1alpha, OMFP fluorescence;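 active = inhibition above the mean inhibition of all tested compounds plus 3 SD, computed separately for each screening campaign, cut at about 15% in these data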
* = called active by the depositor; ? = inconclusive; . = no result shown; + = active, no number.

SMILES | Calb FLC | Mdm2 MdmX PPI | CSC inhib | PP5 primary | Beta apoptosis | PP1 inh
Cc1ccc(NC(=O)N2N=C(c3ccc(F)cc3)CC2c2ccc(F)cc2)cc1 (configuration not stated) | -16.2 | 21.6 | 23.6 | 1.0 | 12.1 | -7.7
COCC(=O)Nc1ccccc1C(=O)NC(C)C | -3.3 | -5.9 | -11.3 | 1.2 | -0.9 | -3.3
O=C(c1ccccc1)c1ccc2nc(-c3ccc(NC(=O)c4ccccc4Br)cc3)[nH]c2c1 | 76.1* | 28.8 | . | 5.1 | . | -1.1
CO/N=C/c1ccc(N2CCN(C(=O)c3ccc(C)cc3)CC2)c([N+](=O)[O-])c1 | 108.6* | 10.8 | -6.7 | 1.6 | 2.5 | 1.9
COc1cc(-c2nc3ccc(C)cn3c2NCc2ccccc2)ccc1SC1CCCCC1 | 3.9 | 48.6 | 28.7 | 5.0 | 109.9* | 14.7
Cc1ccc(C)c(S(=O)(=O)N2CCN(CC(=O)NC(C)c3ccccc3)CC2)c1 (configuration not stated) | . | -21.5 | . | -1.1 | 2.2 | 10.1
CC(=O)Oc1ccc(-n2c(=O)c3ccccc3c3ccccc3c2=O)cc1 | 7.4 | 14.4 | -6.5 | -1.1 | -4.7 | -6.0
O=C(COc1ccc2ccccc2c1)Nc1ccc(S(=O)(=O)N2CCCCCC2)cc1 | 4.8 | 23.6 | -0.6 | -0.1 | 6.5 | 17.0*
O=C1CC(NS(=O)(=O)c2ccccc2F)CN1c1ccc2c(c1)OCCO2 (configuration not stated) | 6.4 | 0.6 | -9.1 | 0.7 | . | -0.2
CNC(=O)c1sc(N2N=C3/C(=C/c4ccccc4)CCCC3C2c2ccccc2)nc1C (configuration not stated) | 17.8 | 34.1 | 51.0 | 4.8 | 97.9* | -6.4
C/C(=N\NC(=O)CCCNc1ccccc1)c1ccncc1 | -10.3 | 6.5 | . | -1.4 | -6.3 | -1.7
Cc1cc(C)cc(-n2c3nc4ccccc4nc3c3c(=O)n(Cc4ccco4)cnc32)c1 | -0.5 | 19.1 | 15.1 | 0.7 | -1.9 | 20.2*
CCc1ccccc1Nc1nn2c(=O)c3ccc(C(=O)NCc4ccccn4)cc3nc2s1 | -4.2 | 30.1 | 83.3* | -4.0 | 8.8 | -1.3
NC(=O)Cn1c(-c2nonc2N)nc2ccccc21 | -17.7 | 4.2 | -13.5 | -3.2 | -1.4 | -5.6
CCOc1ccc(-c2nnn(CC(=O)NCc3ccc(C)cc3)n2)cc1 | -12.6 | 28.6 | -4.4 | 1.4 | 1.7 | 8.8
Cc1[nH]c2ccccc2c1/C=N/NC(=O)c1cc(-c2ccccc2)n[nH]1 | 4.1 | 39.0 | 31.8 | 3.6 | -1.3 | 1.8
COC(=O)c1cc(=O)n(Cc2ccc(F)cc2)c(=Nc2ccccc2)s1 | -0.3 | 47.0 | 86.5* | 2.8 | 3.5 | -0.9
COCCCn1c(SCc2cccc(C(F)(F)F)c2)nc2cc(OC)c(OC)cc2c1=N | 18.2 | 37.8 | 82.6* | 2.7 | 6.9 | 0.0
Cc1ccc(-c2csc(NC(=O)/C=C/c3ccco3)c2C(=O)O)cc1 | 6.0 | -90.2 | 4.5 | 0.6 | -17.3 | -1.8
O=C(CSc1cn(Cc2ccccc2)c2ccccc12)Nc1nccs1 | -3.7 | -184.4 | 15.6 | 5.1 | -5.1 | 16.3*
COc1cc(/C=N\Nc2nncn2N)ccc1OC(C)=O | 24.0 | 27.7 | 3.9 | -1.0 | 4.6 | -1.8
CC1(C)CN(c2ccccc2)N(C(=O)c2ccc(F)cc2)C1=O | 5.2 | -2.8 | 91.7* | 0.7 | -11.5 | 0.1
CCOc1ccc(-n2c(-c3ccccc3)c[n+]3c2CCCCC3)cc1 | 87.3* | 27.0 | 23.1 | 3.7 | 98.8* | -7.2
Cc1cccc(-c2nnc(SCC#N)n2-c2cccc(Cl)c2)c1 | 10.3 | 8.5 | -16.1 | 1.2 | 4.1 | 3.1
Cc1ccc(C(=O)CC(=O)COc2ccc(Cl)cc2)cc1 | 113.7* | 7.4 | 5.4 | 0.2 | -2.3 | 6.2
SMILES | Calb FLC | Mdm2 MdmX PPI | CSC inhib | PP5 primary | Beta apoptosis | PP1 inh
CN(C)S(=O)(=O)c1cccc(NC(=S)N/N=C/c2ccc(O)c(O)c2O)c1 | 76.7* | . | . | . | . | .
Cc1ccc(NC2=C(NCCO)C(=O)c3ccccc3C2=O)cc1 | 0.9 | -32.5 | 7.8 | 6.9 | 18.5 | 1.9
Cc1ccccc1Cn1c(O)c(N=NC(=S)Nc2ccccc2F)c2ccccc21 | -12.0 | 40.3 | 2.0 | -2.4 | 37.2 | 6.0
O=C(Nc1ccc(C(=O)NC2CCCCC2)cc1)c1cccnc1 | -2.3 | 11.0 | -0.2 | -3.3 | 99.9* | 2.6
CCCCS(=O)(=O)/C=C\C1C2C=CC(C2)C1S(=O)(=O)CCCC (configuration not stated) | 1.1 | 17.8 | -2.0 | -2.5 | -2.3 | -7.2
Cc1ccc(O)c(NC(=O)C2CC(c3cccc(Br)c3)=NO2)c1 (configuration not stated) | 8.3 | 6.0 | 4.6 | 6.8 | -2.7 | 2.4
CCCCOc1cc(NCc2ccccc2)c2ncn(C(C)C)c2c1 | . | 47.0 | . | . | 79.5* | .
Cc1nc(NC(=O)CSc2nncs2)c(Cl)cc1Cl | -1.3 | 24.0 | -12.2 | -0.2 | -3.2 | -5.5
COc1ccc([C@@H](C)NC(=O)c2ccc3oc(C(C)C)nc3c2)cc1 | -9.6 | -13.6 | -5.4 | 1.9 | -1.6 | 0.8
CC12CCC(C(=O)NNc3ccc([N+](=O)[O-])cc3)(CC1=O)C2(C)C (configuration not stated) | 120.7* | 35.5 | -11.2 | 1.6 | -1.5 | -1.5
O=C(Nc1ccc(N2CCN(C(=O)c3ccccc3)CC2)cc1)c1cccnc1 | -0.4 | 30.0 | -10.1 | 0.8 | 21.8 | -2.7
Fc1cccc2sc(Nc3nnc(-c4ccco4)o3)nc12 | 85.2* | 3.9 | 23.3 | 2.0 | 27.5 | -1.0
Cc1ccc(C(C)(O)CS(=O)(=O)Cc2ccccc2)cc1 (configuration not stated) | -8.2 | -2.5 | -9.7 | 2.4 | -3.7 | -1.4
O=C(/C=C\c1ccccc1)NCC(=O)N/N=C/c1ccc(O)cc1O | -7.8 | 24.4 | 103.9* | -1.4 | 8.9 | 2.9
Cc1cccc2sc(NNC(=O)c3ccc(S(=O)(=O)N4CCCC(C)C4)cc3)nc12 (configuration not stated) | -0.6 | . | 127.6* | 4.8 | 102.4* | 10.3
O=C(Cc1ccc([N+](=O)[O-])cc1)Nc1cccnc1 | -14.2 | 6.1 | -4.1 | 2.2 | 80.9* | 1.7
Cc1ccc(C(=O)N/N=C\c2ccc(-c3ccc(Cl)c(Cl)c3)o2)cn1 | -5.5 | 23.7 | 75.9* | -0.3 | 8.2 | 4.1
Cc1ccc(N2C(=O)CC(C)(C)CC2=O)cc1Cl | -1.1 | -10.2 | -8.0 | -1.8 | 1.0 | -2.4
O=C(Nc1nnc(-c2ccco2)o1)c1cccc(Cl)c1 | 87.3* | 28.1 | 18.8 | 1.3 | -3.7 | 1.9
O=C(CSc1ncnc2nc[nH]c12)c1ccc(Cl)cc1 | 14.4 | 10.8 | 102.1* | 0.5 | -1.1 | 1.5
COc1ccc(F)cc1C(=O)C1CCCN(C(=O)c2ocnc2C)C1 (configuration not stated) | 13.5 | -7.6 | -12.1 | 0.5 | -4.4 | -0.5

High-throughput results from PubChem.
